This passage reports inhibition results from ChEMBL document CHEMBL3433997, “St. Jude Leishmania screening dataset” (2016).

What all share (format): functional
Assay [1] concerns the target Solute carrier family 2, facilitated glucose transporter member 1 (Homo sapiens) (UniProt P11166). As to the kind of experiment: ST_JUDE_LEISH: Cytotoxicity at 2uM final concentration against transgenic Leishmania Mexicana promastigotes LmGLUT1 that are glucose transport deficient and complemented with the human glucose transporter GLUT1. Activity is measured by DNA content using SYBR green in vitro.

Assay [2] concerns the target Hexose transporter 1 (Plasmodium falciparum) (UniProt O97467). The assay is described as follows: ST_JUDE_LEISH: Cytotoxicity at 2uM final concentration against transgenic Leishmania Mexicana promastigotes LmPfHT that are glucose transport deficient and complemented with the Plasmodium falciparum hexose transporter. Activity is measured by DNA content using SYBR green in vitro.

Assay [3] deals with Glucose transporter (Leishmania mexicana) (UniProt O61059). As to the kind of experiment: ST_JUDE_LEISH: Cytotoxicity at 2uM final concentration against transgenic Leishmania Mexicana promastigotes LmGT2 that are glucose transport deficient and complemented with the L. Mexicana glucose transporter 2. Activity is measured by DNA content using SYBR green in vitro.

Chain of Solute carrier family 2, facilitated glucose transporter member 1 (Homo sapiens) (P11166 whole entry): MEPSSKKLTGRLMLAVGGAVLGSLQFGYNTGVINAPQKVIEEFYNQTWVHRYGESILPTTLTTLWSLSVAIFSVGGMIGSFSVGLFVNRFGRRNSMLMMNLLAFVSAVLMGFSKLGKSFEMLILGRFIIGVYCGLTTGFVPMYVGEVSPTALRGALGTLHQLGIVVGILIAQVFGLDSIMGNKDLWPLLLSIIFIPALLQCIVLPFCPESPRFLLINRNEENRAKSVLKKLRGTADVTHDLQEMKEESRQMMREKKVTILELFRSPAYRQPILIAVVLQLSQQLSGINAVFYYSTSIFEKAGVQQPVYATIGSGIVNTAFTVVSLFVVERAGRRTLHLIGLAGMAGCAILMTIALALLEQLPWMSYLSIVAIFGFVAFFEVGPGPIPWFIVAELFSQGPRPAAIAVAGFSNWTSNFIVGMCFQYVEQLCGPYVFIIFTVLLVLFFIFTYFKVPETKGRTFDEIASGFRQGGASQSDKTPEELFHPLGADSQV

For the compound `CCCCCC(C)C(C)c1cc(O)c2c(c1)OC(C)(C)C=C2c1cc[n+]([O-])cc1` (stereo not given), the figures for the inhibition in assay [1], in assay [2] and in assay [3] were 11%, 10.4% and 9.99%, respectively.

Regarding `O=C(Nc1ccc(-c2csc(-c3nc4ccccc4[nH]3)c2)cc1)Nc1ccc(Cl)c(Cl)c1`, the inhibition was 1.35% in assay [1], 1.35% in assay [2] and -1.48% in assay [3].

With `C=C[C@H]1CN(CCCCCCC)CC[C@H]1C[C@@H](Cc1ccnc2ccc(OC)cc12)OC(=O)[C@](OC)(c1ccccc1)C(F)(F)F`, the inhibition was 0.1% in assay [1], -0.32% in assay [2] and -3.72% in assay [3].

As for `Nc1ncc(-c2ccccc2)cc1/C=C/c1cccnc1`, the inhibition was 0.64% in assay [1], -2.47% in assay [2] and 0.23% in assay [3].

As for `O=C(NCCN1CCCCC1)c1ccc(CNC(=O)c2ccc(O)c(-c3cccc(C(F)(F)F)c3)c2)cc1`, the inhibition was 4.42% in assay [1], 3.09% in assay [2] and 3.27% in assay [3].

For the compound `O=C(Nc1cccc(-c2nn3ccccc3c2-c2ccnc(Nc3cccc(N4CCCC4=O)c3)n2)c1)c1cc(F)ccc1F`, the values for the inhibition in assay [1], in assay [2] and in assay [3] were 2.51%, 3.22% and 1.96%, respectively.

In the case of `CCOc1cc(C(C)C)ccc1N1CCN(CCCCNC(=O)c2ccc(NC(=O)c3ccc(Cl)cc3)cc2)CC1`, the figures for the inhibition in assay [1], in assay [2] and in assay [3] were 4.38%, 2.39% and 2.86%, respectively.

On to `COc1ccc2nccc([C@@H](O)CN3CCC(NC(=O)/C=C/c4ccc(F)c5ccccc45)CC3)c2c1`, for which the results for the inhibition in assay [1], in assay [2] and in assay [3] were 8.56%, 5.8% and 5.26%, respectively.

Turning to `Clc1ccc2c(Cl)c(CNCCCNc3nc4ccccc4[nH]3)[nH]c2c1`, the inhibition in assay [1] was determined as 0.17%; in assay [2], 0.94%; in assay [3], 1.14%.

Take `CC(C)[C@H](NC(=O)c1ccc(O)c(-c2ccc(Cl)c(Cl)c2)c1)C(=O)NCCN1CCOCC1`: the figures for the inhibition in assay [1], in assay [2] and in assay [3] were 2.3%, 4.31% and 4.06%, respectively.

`FC(F)(F)c1ccc2[nH]c(-c3cccc(-c4ccc(CNCCN5CCNCC5)cc4)c3)nc2c1`: the inhibition was determined as 2.75% in assay [1], 2.47% in assay [2] and 1.97% in assay [3].

As to `COc1ccc2ccccc2c1CCCCN1CCN(CC(c2ccc(F)cc2)N2CCN(C3CCCC3)CC2)CC1` (stereo not given), the results for the inhibition in assay [1], in assay [2] and in assay [3] were 2.16%, 4.07% and 1.41%, respectively.

With `Cc1cccc2[nH]c(-c3cc(-c4cn[nH]c4)cnc3N)nc12`, the inhibition in assay [1] was determined as 2.56%; in assay [2] it was 2.36%; in assay [3] it was 2.33%.

`CC(C)(C)Oc1ccc(CC2NC3(C(=O)N(Cc4ccc(C(C)(C)C)cc4)c4ccccc43)C3C(=O)N(c4ccc(Br)cc4)C(=O)C23)cc1` (stereo not given): the results for the inhibition in assay [1], in assay [2] and in assay [3] were -1.37%, 3% and 0.37%, respectively.

Turning to `COc1ccc2nccc([C@@H](O)CN3CCC(NCCOc4ccc(F)cc4[N+](=O)[O-])CC3)c2c1`, the inhibition in assay [1] was -1.59%; in assay [2], -1%; in assay [3], 1.61%.

Take `COc1ccc2nccc(N3CCC(SCCNCc4cc5c(cn4)OCCO5)C3)c2n1` (stereo not given): the inhibition in assay [1] is 0.61%; in assay [2], 0.85%; in assay [3], -2.04%.

Take `CNc1ccc(CNCc2cccc(-c3ccc(-c4nc5cccc(C)c5[nH]4)cc3)c2)cc1`: the inhibition in assay [1] was 7.63%; in assay [2] it was 5.63%; in assay [3], 0.87%.

In the case of `Cc1[nH]c2ccccc2c1C(=O)CSc1nn(-c2ccccc2)c(=S)s1`, the inhibition in assay [1] is 5.67%; in assay [2], 7.39%; in assay [3], 2.44%.

For `COc1ccccc1CC1CCCN(C2CCC(NC(=O)c3cc4ccccc4[nH]3)CC2)C1` (stereo not given), the inhibition in assay [1] was 0.46%; in assay [2], 0.32%; in assay [3] it was -0.6%.

Consider `OCC1CCN(Cc2cccc(C#Cc3cc4ncnc(Nc5ccc(OCc6cccc(F)c6)c(Cl)c5)c4s3)n2)CC1`, for which the values for the inhibition in assay [1], in assay [2] and in assay [3] were 14.1%, 8.82% and 9.61%, respectively.

Take `Cc1cc(N[C@@H](CC(C)C)C(=O)NCCc2ccccc2)nc(NCCc2cccs2)n1`: the inhibition was found to be 5% in assay [1], 7.09% in assay [2] and 5.46% in assay [3].

As for `Cc1c(-c2cccc(Br)c2)[nH]c2nc(N)nc(N)c12`, the figures for the inhibition in assay [1], in assay [2] and in assay [3] were 1.29%, 2.55% and 0.97%, respectively.

In the case of `COc1ccc(NC(=O)[C@H](Cc2ccccc2)Nc2cc(C)nc(Nc3ccccc3)n2)cc1`, the inhibition in assay [1] was 12.3%; in assay [2], 14.5%; in assay [3], 10.4%.

Take `CCN1CCN(c2cc(C)c3cc(NC(=O)c4cc(OC)cc(OC)c4)ccc3n2)CC1`: the values for the inhibition in assay [1], in assay [2] and in assay [3] were -0.26%, 1.03% and 2.19%, respectively.

For `CCN(CC)CCOc1ccc(N(Cc2ccc(C(C)(C)C)cc2)C(=O)c2ccc(Cc3ccccc3)cc2)cc1OC`, the inhibition is 17.8% in assay [1], 14.8% in assay [2] and 13.1% in assay [3].

Turning to `Clc1ccc(-c2[nH]c3ccccc3c2CN2CCC(N3CCCCC3)CC2)cc1`, the values for the inhibition in assay [1], in assay [2] and in assay [3] were 15.2%, 14.7% and 15.2%, respectively.

On to `COc1ccccc1N1CCN(C(C(=O)NCc2cccc(F)c2)c2ccc(C)cc2)CC1` (stereo not given), for which the inhibition in assay [1] was 2.99%; in assay [2] it was 3.56%; in assay [3] it was -1.92%.

As to `Cc1cccc2nc(-c3cccc(-c4ccc(NC(=O)Cc5c[nH]cn5)cc4)c3)[nH]c12`, the inhibition is -1.66% in assay [1], -0.73% in assay [2] and -0.58% in assay [3].

As for `CCc1c(C)nc(-n2nc(C)cc2NC(=O)C2c3ccccc3Oc3ccccc32)[nH]c1=O`, the values for the inhibition in assay [1], in assay [2] and in assay [3] were -0.64%, -0.55% and 3.35%, respectively.

Take `c1cc(CNCC2CCCO2)cc(-c2cccc(-c3nc4ccccc4[nH]3)c2)c1` (stereo not given): the results for the inhibition in assay [1], in assay [2] and in assay [3] were 1.58%, 1.76% and -0.18%, respectively.

Regarding `CCOC(=O)c1ccc(N2CCN(c3cc(C)ccc3C)CC2)c(NC(=O)Nc2ccc(Cl)c(Cl)c2)c1`, the inhibition is 0.52% in assay [1], 0.93% in assay [2] and -0.25% in assay [3].

In the case of `COc1ccc(OCCn2cc(C(=O)c3ccco3)c3ccccc32)cc1`, the results for the inhibition in assay [1], in assay [2] and in assay [3] were 3.1%, 1.5% and 2.42%, respectively.

As for `Cc1cc(N2CCCC2)nc(Nc2ccc(NC(=O)c3cccc(F)c3)cc2)n1`, the values for the inhibition in assay [1], in assay [2] and in assay [3] were 33.5%, 14.7% and 16.2%, respectively.

`CCCNCc1ccc(-c2ccc(CN(CCOC)C(=O)CC3CCCC3=O)cc2)nc1` (stereo not given): the inhibition in assay [1] is 0.55%; in assay [2], 0.07%; in assay [3], -9.43%.

Consider `C=C1C(C(=O)OCC)=CN(CC)c2cc(O[C@H]3CCN(C(=O)OC(C)(C)C)C3)ccc21`, for which the inhibition in assay [1] was 2.71%; in assay [2], 2.53%; in assay [3], -2.32%.

Broadly, the inhibition is the relative decrease from the control value, in per cent.
